This is one part of the list. Activity calls are given as the source filed them. Calls follow the shape of the full dose curve.
biological target: DNA polymerase beta (Homo sapiens) (UniProt P06746); experiment: Inhibitors of DNA Polymerase Beta: Hit validation; conditions: Pol beta primer extension/strand displacement, fluorescence kinetic
Text: The base excision repair system in human cells is a target for therapeutic modulation of the response to irradiation treatment and DNA-damaging drugs. A key enzyme in this system is the bi-functional DNA polymerase known as DNA polymerase Beta (Pol Beta). The following is a homogeneous kinetic assay to study the primer extension and strand-displacement reaction catalyzed by pol beta.
A stepwise description of the 1536-well assay is shown in next Table. Three microliters of reagents (buffer in column 3 and 4 as negative control and 10 nM Pol beta in columns 1, 2, and 5-48) was dispensed into 1,536-well black solid-bottomed plate. Compounds (23 nL) were transferred via Kalypsys pin tool equipped with 1536-pin array (10 nL slotted pins, V&P Scientific, San Diego, CA). The plates were incubated for 15 min at room temperature, and 1 uL substrate (50 nM final concentration) were added to start the reaction and immediately read at 0 min read on Viewlux reader. The plate were further incubated for 10 min at room temperature, and then read on Viewlux again. Throughout the screen, reagent bottle and all liquid lines were chilled and made light-tight to minimize reagent degradation. All screening operations were performed on a fully integrated robotic system (Kalypsys, San Diego, CA) containing one RX-130 and two RX-90 anthropomorphic robotic arms (Staubli, Duncan, SC). Library plates were screened starting from the lowest and proceeding to the highest concentration, and a double-dipping step of the highest concentration was required to access higher concentrations of compounds. Vehicle-only plates, with DMSO being pin-transferred to the entire column 5-48 compound area, were inserted uniformly at the beginning and the end of each library in order to monitor for and record any shifts in the background, which can be affected by reagent dispensers or loss in enzyme activity overtime. Screening data were corrected, normalized, and concentration-effect relationships were derived by using publicly-available curve fitting algorithms developed in-house (http://ncgc.nih.gov/pub/openhts). A four parameter Hill equation was fitted to the concentration-response data by minimizing the residual error between the modeled and observed responses.
Potency is read from the fitted curve at half-maximal effect.

Potency, active:
COc1ccc(Cc2nnc(NC(=O)Cc3cccs3)s2)cc1 6.31 µM
Cc1ccc2nc(-c3ccncc3)cc(C(=O)Nc3ccc(OC(F)F)cc3)c2c1 35.5 µM
Cc1ccc(C(=O)Oc2coc(CSc3nnc(NC(=O)c4cccs4)s3)cc2=O)cc1C 31.6 µM
Cc1c(CCC(=O)O)c(=O)oc2c(C)c(OCc3ccccc3Cl)ccc12 12.6 µM
Cc1c(CC(=O)N2CCN(C(=O)C3COc4ccccc4O3)CC2)c(=O)oc2c(O)c(O)ccc12 (configuration not stated) 2.24 µM
COc1cc([C@H](Cc2ccccc2)NC(C)=O)oc(=O)c1 28.2 µM
O=C(Nc1ccc(S(=O)(=O)Nc2nccs2)cc1)c1cc(-c2ccncc2)nc2ccccc12 25.1 µM
